The list is not random: actives were taken first. Their share in the collection is about 3.2%.
PHOSPHO1 block = PHOSPHO1 (human) inhibition | Q8TCT1 | recombinant PHOSPHO1, absorbance phosphatase assay | inhibition, % at 13.3 µM | 290,000 tested, 1.1% active; in the data active means inhibition above about 60%
TMEM16A inh = inhibitors of mouse TMEM16A calcium-activated chloride channel; Q8BHY3; 310,000 tested, 1.2% active; HEK293 TMEM16A/YFP iodide influx fluorescence, ionomycin; AID 588511; normalized B-score (activity score, 25-100; higher = stronger inhibition) at 10 µM;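 active means ratio plate-corrected score three or more library SD toward inhibition, starting fluorescence score within five deviations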;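 further: score derived from kinetic fluorescence span divided by baseline fluorescence per well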
HDAC3 inhib = blocks human histone deacetylase 3. O15379. 320,000 tested, 0.15% active. inhibition, % at 8.3 µM. recombinant HDAC3, fluorogenic peptide/trypsin coupled, fluorescence; in the data active means inhibition above about 26%, passing the limit was not always enough
ANO1 activ = mouse TMEM16A channel activation, primary screen. HEK293 TMEM16A/YFP-H148Q/I152L, iodide quench fluorescence; active compounds read low. B-score at 10 µM. 340,000 tested, 0.3% active. Q8BHY3;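 active means fluorescence-ratio B-score plate-corrected deviation score at least 3 library SD below zero, with starting fluorescence score within 5 deviations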;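 further: channel opened by trigger with iodide after compound preincubation; score built on the fluorescence ratio of max minus min over baseline; more negative score means more quench and so TMEM16A activation or potentiation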
CHT block = inhibits the human high affinity choline transporter; Q9GZV3; CHT-expressing cells, membrane potential dye, choline response; active compounds read low; B-score at 10 µM; 310,000 tested, 0.86% active;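 active means B-score over 3 SD under the library average, and starting fluorescence ratio not unusually high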;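 further: choline stimulus applied at its EC90 after an EC20 pre-addition; B-score computed on integrated fluorescence ratio after choline addition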
Target sequence (Q9GZV3 whole entry, looked up): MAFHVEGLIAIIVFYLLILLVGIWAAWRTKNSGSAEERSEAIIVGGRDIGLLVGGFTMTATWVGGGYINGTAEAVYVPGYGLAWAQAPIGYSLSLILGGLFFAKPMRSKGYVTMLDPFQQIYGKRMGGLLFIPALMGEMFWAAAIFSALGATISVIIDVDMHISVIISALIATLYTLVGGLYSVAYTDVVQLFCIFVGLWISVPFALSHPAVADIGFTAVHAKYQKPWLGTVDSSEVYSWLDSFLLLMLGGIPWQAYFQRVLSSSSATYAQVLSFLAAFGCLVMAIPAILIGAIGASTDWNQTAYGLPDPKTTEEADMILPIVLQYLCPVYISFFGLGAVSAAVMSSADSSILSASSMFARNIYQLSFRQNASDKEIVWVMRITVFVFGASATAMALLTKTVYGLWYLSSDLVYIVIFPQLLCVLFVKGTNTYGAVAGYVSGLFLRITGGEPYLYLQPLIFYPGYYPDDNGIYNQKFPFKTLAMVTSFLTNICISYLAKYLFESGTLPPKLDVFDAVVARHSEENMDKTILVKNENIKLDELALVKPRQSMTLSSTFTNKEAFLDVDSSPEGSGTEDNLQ
CHT allo act = allosteric activators of human choline transporter CHT. Q9GZV3. CHT-expressing cells, membrane potential dye, choline EC20; active compounds read high; LV-AA mutant CHT in HEK293 cells. B-score at 10 µM. 310,000 tested, 0.49% active. AID 488977;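 active means initial fluorescence not abnormally high and integrated response B-score, plate-corrected, over 3 SD above library mean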
TMEM16A reconf = TMEM16A (mouse) chloride channel inhibition, re-confirmation. shares compounds with TMEM16A inh. HEK293 TMEM16A/YFP-H148Q, iodide quench fluorescence; ionomycin added to raise cell calcium. inhibition, % at 10 µM. 2,300 tested, 39% active. AID 652189;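 active means mean duplicate percent inhibition, scaled so buffer wells are 0 and the reference blocker 100, over three buffer SD above buffer mean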
TMEM16A Ca cntr = calcium mobilization counter-screen hit for TMEM16A inhibitor series; TMEM16A/YFP HEK293, Fluo4 calcium mobilization; calcium response (% of ionomycin), % at 10 µM; shares compounds with TMEM16A inh; AID 652231; 2,300 tested, 2% active;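 active means duplicate-averaged calcium signal over 20% of the ionomycin maximum, relative to buffer baseline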;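 further: each well's signal is peak minus trough fluorescence divided by its pre-addition baseline; 0% = buffer wells and 100% = ionomycin wells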
YFP-HEK293 quench = counter-screen for TMEM16A inhibitors: effect in parental YFP-HEK293 cells | shares compounds with TMEM16A inh | iodide YFP quench, ionomycin | 2,300 tested, under 10 active | AID 652233 | YFP ratio F(max-min)/F0 at 10 µM;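 active means yellow fluorescent protein signal ratio exceeding the buffer control mean by over 5 SD of those controls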;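 further: ratio is mean of duplicate wells from kinetic YFP trace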
ClC-1 rat inh = selectivity of TMEM16A inhibitors: inhibition of rat ClC-1 chloride channel; shares compounds with TMEM16A inh; CHO ClC-1-YFP, iodide influx fluorescence quench; iodide control reads 0, buffer control 100; ratio percent, % at 10 µM; 2,300 tested, under 10 active;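 active means duplicate-mean ratio percent above the mean of iodide-only control wells, which defines zero, plus 5 of their SD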;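 further: higher percent means stronger block of ClC-1 iodide influx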
* = called active by the depositor; i = inactive; / = no result shown.

SMILES | PHOSPHO1 block | TMEM16A inh | HDAC3 inhib | ANO1 activ | CHT block | CHT allo act | TMEM16A reconf | TMEM16A Ca cntr | YFP-HEK293 quench | ClC-1 rat inh
C=CCOc1ccc(/C=C2\SC(=S)N(NS(=O)(=O)c3ccc(C)cc3)C2=O)cc1 | 20 | 100* | 15 | i | i | i | 72%* | i | -0.99 | -60
COc1cc(-c2nn3c(-c4ccccc4)nnc3s2)cc(OC)c1OC | 39 | i | 0 | i | i | i | / | / | / | /
C[C@@H]1CN(Cc2nc(Cc3ccccc3F)no2)C[C@H](C)O1 | 53 | i | -7 | i | i | i | / | / | / | /
COc1cc(NC(=O)CCc2nnc3ccc(N4CCC(C)CC4)nn23)cc(OC)c1 | 15 | i | 0 | i | i | i | / | / | / | /
CC[N+](C)(C)CCN(Cc1ccc(Cl)cc1)c1ccccn1 | 16 | i | -7 | i | i | i | / | / | / | /
CC1CCCCC1NC(=O)CN1CCN(Cc2ccccc2Cl)C1=O (centres undefined) | 5 | i | 0 | i | i | i | / | / | / | /
Cc1ccc(C)c(CSc2nnc([C@@H](N)C(C)C)o2)c1 | 35 | 100* | 8 | i | i | i | i | i | -1.1 | -2
Cc1noc(C)c1NC(=O)N(C)C[C@H]1Oc2ccc(NC(=O)NC(C)C)cc2C(=O)N([C@H](C)CO)C[C@@H]1C | / | / | -7 | i | / | / | / | / | / | /
O=C(CCCN1C(=O)c2ccccc2C1=O)N1CCc2ccccc2C1 | 15 | 25* | 5 | i | i | i | i | i | -1.1 | -4
CC1=CC(C)(C)N(S(=O)(=O)c2ccc(C)cc2)c2cc(C)ccc21 | 28 | 25* | 10 | i | i | i | i | i | -1.2 | -10
CC(=O)N1c2ccc(S(=O)(=O)N3CCCC3)cc2CC1C(=O)NCc1cccc(F)c1 (centres undefined) | 28 | i | -9 | i | i | i | / | / | / | /
N#Cc1nc(-c2ccccc2Cl)oc1N1CCCCC1 | 3 | 25* | -22 | i | i | i | i | i | -1 | -7
CCCc1cc(C(=O)Nc2cccc(Cl)c2C)no1 | 24 | 25* | 8 | i | i | i | i | i | -1 | -4
Cc1ccc(-c2nn3c(C)nnc3s2)cc1N | 13 | 100* | -5 | i | i | i | i | i | -1.2 | -10
Cc1ccc(S(=O)(=O)N2[C@@H](c3ccccc3)C(C(=O)O)=CC[C@H]2c2ccc(Cl)cc2)cc1 | / | i | 8 | i | i | i | / | / | / | /
CC(C)CCN(C(=O)CNC(=O)c1ccco1)C(C(=O)NC1CCCCC1)c1ccco1 (centres undefined) | -31 | 25* | -1 | / | i | i | 19%* | i | -1.1 | -6
O=C(NC1=NCCS1)c1ccc(Cl)c(S(=O)(=O)N2CCCC2)c1 | -13 | 25* | -2 | i | i | i | i | i | -0.98 | -6
COc1ccccc1C(=O)Nc1ccc(C(=O)O)cc1 | -10 | i | -9 | i | i | i | / | / | / | /
COc1ccc2c(c1)CC/C(=C/c1ccco1)C2=O | 6 | i | -3 | i | i | i | i | i | -1.1 | -5
Cc1oc(-c2cc(F)ccc2F)nc1CN1CCN(c2ncnc3ccccc23)CC1 | 32 | 100* | 0 | i | i | i | 20%* | i | -1.1 | -19
Cc1cccc(N2CCN(C(=O)Cc3ccc(Br)cc3)CC2)c1C | -22 | 100* | 7 | i | i | i | i | i | -1 | -12
O=C(Nc1ccc(Cl)cc1)c1ccc2nsnc2c1 | 2 | i | -7 | i | i | i | / | / | / | /
CCC1c2ccc(C)n2CCN1C(=O)Nc1ccccc1C(=O)OC (centres undefined) | 3 | i | 13 | i | i | i | i | i | -1.1 | -14
Cn1nccc1C(=O)NC1CCCc2c1cnn2-c1ccc(C(C)(C)C)cc1 (centres undefined) | -16 | 25* | 3 | i | i | i | 28%* | i | -0.94 | -14
CCOc1cc(C(=O)NCc2ccccc2)ccc1OCC(=O)N1CCCCC1 | / | / | 2 | i | / | / | / | / | / | /
SMILES | PHOSPHO1 block | TMEM16A inh | HDAC3 inhib | ANO1 activ | CHT block | CHT allo act | TMEM16A reconf | TMEM16A Ca cntr | YFP-HEK293 quench | ClC-1 rat inh
Cc1cc(C)n2nc(SCc3ncc(-c4ccccc4)o3)nc2n1 | -29 | 100* | 15 | i | i | i | i | i | -0.99 | -4
NCCCC[C@H]1CN=C(N)N1CC1CCCCC1 | / | i | 2 | i | i | i | / | / | / | /
COc1cc(OC)c(NC(=S)Nc2cc(Cl)cc(Cl)c2)cc1Cl | 14 | 100* | -1 | i | i | i | 18%* | i | -1.1 | -34
CCN(CC)S(=O)(=O)c1ccc(Oc2ccc(S(=O)(=O)N(CC)CC)cc2)cc1 | -24 | 100* | 9 | i | i | i | i | i | -1.1 | -22
O=C(c1ccc(F)cc1)N1CCC(c2ccccc2)C1 (centres undefined) | 34 | i | -3 | i | i | i | i | i | -0.82 | -17
COc1ccc(NC(=O)COc2cc(C)cc(C)c2)cc1S(=O)(=O)N1CCCCC1 | / | 25* | / | i | i | i | i | i | -0.89 | -20
COC(=O)Cn1cc(C(=O)OC)c2ccccc21 | -14 | i | -17 | i | i | i | / | / | / | /
CCN(C(=S)NCc1ccccc1)c1cccc2ccccc12 | -39 | 25* | 5 | i | i | i | i | i | -1.2 | -8
OC(COc1ccc2ccccc2c1Br)Cn1ccnc1 (centres undefined) | 5 | 25* | -9 | i | i | i | i | i | -1 | -1
COc1c(C=NNC(N)=O)c(OC)c(OC)c2c1CCO2 | / | / | / | i | / | / | / | / | / | /
O=C(Cc1c[nH]c2ccccc12)NCc1cccs1 | -14 | i | 2 | i | i | i | / | / | / | /
CC1CCCCC12NC(=O)N(CC(=O)Nc1sccc1C(N)=O)C2=O (centres undefined) | / | / | 0 | i | / | / | / | / | / | /

High-throughput results: PubChem, several laboratories
